Screens (PubChem BioAssay)
Glioma ERSR ind – qHTS for Inducers of the Endoplasmic Reticulum Stress Response (ERSR) in Human Glioma: qHTS. Potency, µM, for the others: at the top dose activation, actives largely listed as activators. actives 0.02% (n = 420,000). AID 602332, 2012. U87-MG GRP78 promoter luciferase reporter, 16 h; note: series mostly up to about 76 µM; % of control where 0% means no effect; nearly all actives have a fitted effect of over 35% in size
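ERSR induction read as luciferase luminescence (Bright-Glo, 10 min at room temperature) in stably transfected human U87-MG glioma cells exposed to compounds for 16 h, using GRP78 as sensor.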
ALOX12 inh – Primary qHTS assay for inhibitors of human arachidonate 12S-lipoxygenase (ALOX12): Round 2 | Polyunsaturated fatty acid lipoxygenase ALOX12 (Homo sapiens), P18054 | purified 12hLO, xylenol orange hydroperoxide absorbance | Potency, µM (series often up to 108 µM), inactives show top-dose activity change, negative = inhibition, actives largely listed as inhibitors | actives 1.1% (n = 580,000) | AID 1671190, 2021; note: % is set by controls: 0 for no effect and ±100 for the full control effect
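Purified human 12hLO at 150 nM in 25 mM Hepes, 0.01% Triton X-100, pH 7.0, preincubated 15 min at room temperature with compound. Reaction started with 40 uM arachidonic acid, 30 min at room temperature. Hydroperoxide measured by Fe-xylenol orange, 573/405 nm absorbance ratio.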
Sfp PPTase inh – qHTS Assay for Inhibitors of Bacillus subtilis Sfp phosphopantetheinyl transferase (PPTase). Potency, µM, inactives show largest response in the series, negative = inhibition, usual class: inhibitors. Biochemical Sfp PPTase activity, qHTS. actives 3.5% (n = 310,000). 4'-phosphopantetheinyl transferase ffp (Bacillus subtilis), Q9F4F7;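 note: the enzyme is Sfp with the accession as filed and its product quenches rhodamine fluorescence; 0% = enzyme reaction without inhibitor and -100% = no enzyme wells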
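Sfp 15 nM + cpd, 15 min RT; start w/ rhodamine-CoA 5 uM, BHQ-2-YbbR 12.5 uM (final); 50 mM Hepes pH 7.6, 10 mM MgCl2, 0.01% NP-40, 0.01% BSA; read 525/598 nm at 0 and 30 min.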
G9a block – qHTS Assay for Inhibitors of Histone Lysine Methyltransferase G9a | actives 8.8% (n = 350,000) | Potency, µM (highest dose often 102 µM), without a hit: at the top dose activity, negative = inhibition, usual class: inhibitors | Histone-lysine N-methyltransferase EHMT2 (Homo sapiens), Q96KQ7 | AID 504332, 2011 | G9a H3K9 monomethylation, AlphaScreen, 2 h; note: % is set by controls: 0 for no effect and ±100 for the full control effect; nearly all actives have a fitted effect of over 75% in size
Target sequence (Q96KQ7 913-1193 limits assumed): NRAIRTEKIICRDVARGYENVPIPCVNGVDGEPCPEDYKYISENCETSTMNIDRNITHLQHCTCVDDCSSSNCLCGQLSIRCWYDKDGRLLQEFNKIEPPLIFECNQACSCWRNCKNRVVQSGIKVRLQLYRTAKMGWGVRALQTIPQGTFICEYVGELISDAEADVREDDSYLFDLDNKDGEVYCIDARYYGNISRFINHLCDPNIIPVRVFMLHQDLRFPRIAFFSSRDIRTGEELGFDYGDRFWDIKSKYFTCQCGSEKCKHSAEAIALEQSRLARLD
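Signal arises when biotinylated H3K9 peptide, once monomethylated, bridges streptavidin donor and antibody-captured acceptor beads. Enzyme at 20 nM was preincubated 15 min with test compounds; peptide 500 nM and SAM 20 uM then reacted for 2 h.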
VDR inhibitor – Inhibitors of the vitamin D receptor (VDR): qHTS. actives 0.93% (n = 400,000). VDR-SRC2-3 peptide fluorescence polarization, 2 h. Potency, µM, for the others: max response, negative = inhibition, actives largely listed as inhibitors; note: % is set by controls: 0 for no effect and ±100 for the full control effect
Target sequence (P11473 whole entry, looked up): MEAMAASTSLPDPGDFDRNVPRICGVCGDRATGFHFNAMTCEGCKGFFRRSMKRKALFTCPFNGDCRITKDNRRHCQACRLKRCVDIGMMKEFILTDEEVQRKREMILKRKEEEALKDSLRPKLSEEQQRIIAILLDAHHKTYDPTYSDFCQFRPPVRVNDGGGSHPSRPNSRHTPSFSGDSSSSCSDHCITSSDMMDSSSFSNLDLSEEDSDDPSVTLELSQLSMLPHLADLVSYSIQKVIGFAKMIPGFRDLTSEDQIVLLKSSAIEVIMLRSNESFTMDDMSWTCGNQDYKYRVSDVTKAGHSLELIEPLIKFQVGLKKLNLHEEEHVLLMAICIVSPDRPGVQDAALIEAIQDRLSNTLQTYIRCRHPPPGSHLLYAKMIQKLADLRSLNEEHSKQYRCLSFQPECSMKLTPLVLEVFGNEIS
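The screen uses fluorescence polarization to detect compounds that interfere with recruitment of the SRC2-3 coactivator peptide to VDR; plates are read after 2 h at room temperature.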
* marks the source's active call; other numbers are inactive results; u = inconclusive; x = no result shown; ! = repeats disagree; [ ] = dose if it differs, or a comment. The entries come from a sample that favours hits as a whole. Calls come from the whole dose curve; as a rule, active = well fitted curve in the direction sought with a large enough effect; inconclusive = small, poorly fitted or top-dose-only effect, or another doubt; inactive = no such curve, though single readings can be large; an effect the other way counts as inactive or inconclusive. Potency is the fitted concentration of half-maximal effect.

SMILES	Glioma ERSR ind	ALOX12 inh	Sfp PPTase inh	G9a block	VDR inhibitor
CC(C)(C)NC(=O)NC(=O)CN1CCN(c2ccc(O)cc2)CC1	-4%	-25%	-93%	3.2µM*	-3%
c1ccc2c(C3=NNC(=NC4CCCCC4)SC3)c[nH]c2c1	-1%	u	-10%	u	0%
Cc1ccc2nc(N3C(=O)C(O)=C(C(=O)c4ccco4)C3c3ccc(C)o3)sc2c1 (stereo not given)	0%	u	u	40µM*	-29%
Cc1ccc(S(=O)(=O)Oc2ccc(/C=N/N=C3/NC(=O)C(CC(=O)O)S3)cc2)cc1 (stereo not given)	-1%	1%	21%	11%	11%
CCOC(=O)CC(NS(=O)(=O)c1ccc2[nH]cc(C(=O)O)c(=O)c2c1)c1ccc(OCC)c(OC)c1 (stereo not given)	-4%	-14%	8%	10µM*	35%
COc1ccc(C(C)(C)C)cc1NC(=S)NCCN1CCOCC1	1%	u	18µM*	45µM*	6%
CCC(Oc1ccccc1)C(=O)Nc1nn2c(-c3ccc(OC)c(OC)c3)nnc2s1 (stereo not given)	x	0%	x	x	x
O=CN1N=C(c2ccccc2)CC1c1ccc(Cl)cc1 (stereo not given)	-4%	-4%	10%	-4%[59 µM]	3%
CCC(C)NC(=S)Nc1ccc(F)cc1 (stereo not given)	-1%	24%	-2%	50µM*	-6%
O=C(Nc1ccc2[nH]ccc2c1)c1csc(NC2CC2)n1	x	9%	x	x	x
COc1ccc(NC(=S)c2ccc3ccccc3n2)cc1	6%	x	22µM*	7.9µM*	u
O=C(NCCc1ccccc1)c1ccccc1NC(=O)C1CC1	x	-26%	x	x	x
COC(=O)c1ccc(OCC(=O)NCC(F)(F)F)cc1	x	14%	x	x	x
C[N+]1(CC#CC(O)(c2ccccc2)c2ccccc2)CCCC1	-4%	u	4%	8.9µM*	-9%
CCOC(=O)c1c(NC(=O)c2cc(-c3ccc(Br)cc3)on2)sc(C)c1C	0%	-5%	x	2.8µM*	79µM*
COc1cc(/C=N/Nc2nc3ccccc3o2)cc(OC)c1O	9%	0%	u	40µM*	16%
Cc1cccc2c(=O)n(CC(=O)Nc3ccc4oc(C(C)C)nc4c3)cnc12	x	34%	x	x	x
Cc1ccc(C)c(/C=C2\N=C(c3ccccc3F)OC2=O)c1	-3%	u	-1%	-10%	79µM*
NNC(=O)c1cccn(Cc2ccc(Cl)cc2Cl)c1=O	-1%	x	u	14%	21%
O=C(COc1ccccc1Cl)Nc1ccc2oc(-c3ccc(F)cc3)nc2c1	x	-11%	x	x	x
Cc1ccccc1-c1nccn2c(C3CN(Cc4ccc(O)cc4)C3)ncc12	x	90%[176 µM]	x	x	x
Cc1ccc(C(=O)NC(=S)c2c(C)cc3ccccn23)cc1	1%	7.9µM*	x	x	x
Cc1ccc2c(C)c(CCC(=O)Nc3cc(Cl)ccc3F)c(=O)oc2c1	x	17%	x	x	x
COc1cc(/C=C2\SC(=O)NC2=O)ccc1Oc1ccc([N+](=O)[O-])cn1	10%	58%	79µM*	-3%[12.7 µM]	u
COc1ccc(-n2c(Cc3ccccc3)nnc2SCc2ccc([N+](=O)[O-])cc2)cc1	-3%	u	-15%	50µM*	-10%
SMILES	Glioma ERSR ind	ALOX12 inh	Sfp PPTase inh	G9a block	VDR inhibitor
O=C1/C(=C/c2ccccc2)SC(=S)N1CC(=O)N1CCCCC1c1cccnc1 (stereo not given)	-12%	-17%	-15%	40µM*	10%
CC(C)Oc1cccc(C(=O)NC(=S)Nc2ccc(Cl)c(C(=O)O)c2)c1	-2%	u	-17%	x	5%
COc1ccc2cc(/C=C/C(=O)c3ccco3)c(Cl)nc2c1	x	x	-6%	50µM*	x
COc1ccc(/C=C2\SC(=S)N(CC(=O)OCC(=O)Nc3cc(Cl)cc(Cl)c3)C2=O)cc1	8%	40µM*	20µM*	32µM*	-20%
O=C(NCc1nc(-c2ccc(Cl)cc2)no1)c1cc2cc(Cl)ccc2o1	x	-28%	x	x	x
COC(=O)c1ccc2c(=O)n(Cc3ccc(C(=O)NCCCN4CCC(C)CC4)cc3)c(=S)[nH]c2c1	-3%	u	-7%	35µM*	0%
Cc1sc2nc(SCc3nc(-c4ccccc4)no3)n(-c3ccccc3)c(=O)c2c1C	0%	-2%	-6%	3.2µM*	11%
CC1C(=O)N2CCCc3cc(NC(=O)C(=O)NCCc4c[nH]c5ccccc45)cc1c32 (stereo not given)	0%	-2%	x	28µM*	-12%
Cc1cccc(N2C(=O)CC(N3CCN(Cc4ccc(Cl)cc4)CC3)C2=O)c1 (stereo not given)	-4%	33%	9%	40µM*	1%
COc1ccc2[nH]c(C(=O)O)c(NS(=O)(=O)c3ccc(C)c(C)c3)c2c1	1%	u	12%	45µM*	-8%
Cc1cccc(OCCN)c1	x	7%	x	x	x
CC(C)(C)C(=O)NC(=S)Nc1ccc(S(=O)(=O)Nc2nccs2)cc1	-2%	45µM*	-8%	50µM*	4%
Cc1ccc(N2C(=O)CC(SCC(=O)Nc3ccc(S(N)(=O)=O)cc3)C2=O)cc1 (stereo not given)	-3%	-1%	-3%	-41%	-6%
O=C(c1ccc([N+](=O)[O-])cc1)N(Cc1ccccc1)c1ccccn1	-6%	-3%	14%	1%	-3%
Cc1cc2c(cc1S(=O)(=O)N1CCN(c3ccccc3)CC1)OCCN2C	-4%	35%	7%	40µM*	-5%
O=C(CSc1nc2cc(S(=O)(=O)N3CCCCC3)ccc2o1)Nc1ccccc1F	x	-9%	x	x	x
Cc1nc2cccnc2n1CC1CCCN(S(=O)(=O)c2ccc(F)cc2)C1 (stereo not given)	x	34%	x	x	x
Cc1ccc(C(Nc2ccccc2)c2ccc3ccc(C)nc3c2O)c(C)c1 (stereo not given)	x	-12%	x	x	x
O=C(NC1CCCC1)C(c1ccncc1)N(CC1CCCO1)C(=O)Cn1nnc(-c2cccs2)n1 (stereo not given)	0%	-16%	7%	50µM*	0%
O=C(Nc1ncc2c(n1)CC(c1cccs1)CC2=O)c1ccc(F)cc1 (stereo not given)	x	0%	x	x	x
CC(C)(C)c1ccc(NC(=O)C(=O)C2C(=O)Nc3ccccc32)cc1 (stereo not given)	2%	-5%	5%	-7%	14%
COCCn1c(=S)[nH]c2cc(C(=O)NC3CCCCC3C)ccc2c1=O (stereo not given)	-4%	16%	x	x	x
Cn1c(=O)c2c([nH]c(=O)n2Cc2ccccc2F)n(C)c1=O	x	51%	x	x	x
CC(=O)Nc1ccc(C(=O)OCC(=O)Nc2ccc(N3CCOCC3)cc2)cc1	-2%	5%	15%	u	-10%
CCN(CC)c1ccc(NC(=O)Cn2nnc(-c3cccc(OC)c3OC)n2)c(C)c1	0%	-20%	13%	0.71µM*	14%
O=C(c1cc2cc(Cl)ccc2[nH]1)N1CCc2ccccc2C1	1%	-21%	1%	50µM*	15%
